Results from PubChem BioAssay AID1159580 (chemical genetic matrix, 2015).
Among all 5,500 compounds or so, about 2,000 (36%) were called active. Roughly 18% stayed inconclusive and do not appear here. Rule as the data show it: active = normalized growth mostly below about 0.91 (no sharp cut-off); inconclusive = no clear call, values can overlap the other calls; inactive = mostly above about 0.92. The list shows a part of the results.

Assay: chemical genetic growth profiling, strain panel (AID 1159580);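 also: tested at 20 µM; growth read once vehicle control cultures reached saturation at 30 °C; 1 = growth at the plate median or of vehicle wells; lower values mean less growth of the strain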
Settings: S. cerevisiae deletion strains, growth OD

Measured: normalized growth

CC(C)=CCC/C(C)=C/CC/C(C)=C/CC/C(C)=C/CC/C(C)=C/CC/C(C)=C/CC/C(C)=C/CC/C(C)=C/CC/C(C)=C/CO
active: locus YNL248C, strain rpa49, hits give low values 1.16 [resistant]
inactive: locus YAL021C, strain ccr4, hits give low values 0.988 | locus YAL026C, strain drs2, hits give low values 1 | locus YAL030W, strain snc1, hits give low values 0.993 | locus YBL061C, strain skt5, hits give low values 0.988 | locus YBR009C, strain hhf1, hits give low values 0.995 | locus YBR023C, strain chs3, hits give low values 1 | locus YBR171W, strain sec66, hits give low values 1 | locus YBR231C, strain swc5, hits give low values 0.986 | locus YBR279W, strain paf1, hits give low values 0.966 | locus YCL011C, strain gbp2, hits give low values 0.985 | locus YCL016C, strain dcc1, hits give low values 0.99 | locus YCL061C, strain MRC1, hits give low values 0.994 | locus YCL069W, strain vba3, hits give low values 0.99 | locus YCR088W, strain abp1, hits give low values 0.988 | locus YDL005C, strain med2, hits give low values 0.992 | locus YDL040C, strain nat1, hits give low values 0.992 | locus YDR001C, strain nth1, hits give low values 0.99 | locus YDR069C, strain doa4, hits give low values 1.01 | locus YDR137W, strain rgp1, hits give low values 1.01 | locus YDR159W, strain sac3, hits give low values 1.1 | locus YDR195W, strain ref2 0.997 | locus YDR297W, strain sur2, hits give low values 0.99 | locus YDR334W, strain swr1, hits give low values 1.01 | locus YDR335W, strain msn5, hits give low values 1 | locus YDR392W, strain spt3, hits give low values 1.11 | locus YEL003W, strain gim4, hits give low values 1 | locus YEL037C, strain rad23, hits give low values 1.02 | locus YEL061C, strain CIN8 (second series), hits give low values 0.998 | locus YER015W, strain faa2, hits give low values 0.995 | locus YER016W, strain bim1, hits give low values 0.991 | locus YER111C, strain swi4, hits give low values 0.996 | locus YER155C, strain BEM2 (second series), hits give low values 1.01 | locus YFR010W, strain ubp6, hits give low values 1.01 | locus YGL167C, strain pmr1, hits give low values 1 | locus YGL173C, strain kem1, hits give low values 0.998 | locus YGL227W, strain vid30, hits give low values 0.983 | locus YGL240W, strain doc1, hits give low values 1.03 | locus YGL253W, strain hxk2, hits give low values 0.983 | locus YHR013C, strain ard1, hits give low values 0.987 | locus YHR027C, strain rpn1, hits give low values 0.986 | locus YHR030C, strain SLT2, hits give low values 1.02 | locus YHR079C, strain IRE1, hits give low values 1.01 | locus YHR142W, strain chs7, hits give low values 0.983 | locus YJL092W, strain hpr5, hits give low values 1 | locus YJL095W, strain BCK1 (second series), hits give low values 0.992 | locus YJL095W, strain BCK1, hits give low values 1.01 | locus YJL115W, strain asf1, hits give low values 0.989 | locus YJL129C, strain trk1, hits give low values 0.961 | locus YJL154C, strain vps35, hits give low values 0.995 | locus YJL164C, strain tpk1, hits give low values 0.989 | locus YJL166W, strain qcr8, hits give low values 0.991 | locus YJL187C, strain SWE1, hits give low values 1 | locus YJR066W, strain TOR1, hits give low values 0.975 | locus YKL160W, strain elf1, hits give low values 0.996 | locus YKR026C, strain gcn3, hits give low values 1 | locus YKR091W, strain srl3, hits give low values 0.989 | locus YLL001W, strain dnm1, hits give low values 0.976 | locus YLL026W, hits give low values 0.995 | locus YLL041C, strain sdh2, hits give low values 0.996 | locus YLR027C, strain aat2, hits give low values 1.03 | locus YLR113W, strain HOG1, hits give low values 0.971 | locus YLR221C, strain rsa3, hits give low values 0.965 | locus YLR258W, strain gsy2, hits give low values 0.992 | locus YLR262C, strain YPT6 (second series), hits give low values 1.01 | locus YLR320W, strain mms22, hits give low values 0.992 | locus YLR342W, strain FKS1, hits give low values 0.993 | locus YLR357W, strain rsc2, hits give low values 1.12 | locus YLR370C, strain arc18, hits give low values 0.995 | locus YLR384C, strain iki3, hits give low values 0.994 | locus YML120C, strain ndi1, hits give low values 0.99 | locus YMR058W, strain fet3, hits give low values 1.05 | locus YMR125W, strain sto1, hits give low values 0.984 | locus YMR129W, hits give low values 0.99 | locus YMR205C, strain PFK2, hits give low values 0.982 | locus YMR231W, strain pep5, hits give low values 1 | locus YNL071W, strain lat1, hits give low values 0.992 | locus YNL183C, strain NPR1, hits give low values 0.943 | locus YNL209W, strain ssb2, hits give low values 0.991 | locus YNL322C, strain KRE1 (second series), hits give low values 0.982 | locus YNR049C, strain mso1, hits give low values 1.02 | locus YOR001W, strain rrp6, hits give low values 1.03 | locus YOR070C, strain gyp1, hits give low values 0.986 | locus YOR080W, strain dia2, hits give low values 1 | locus YOR083W, strain WHI5, hits give low values 0.977 | locus YOR106W, strain vam3, hits give low values 0.969 | locus YOR231W, strain MKK1, hits give low values 1 | locus YOR265W, strain rbl2, hits give low values 1.01 | locus YOR270C, strain vph1, hits give low values 1.12 | locus YOR290C, strain snf2, hits give low values 1.08 | locus YPL051W, strain arl3, hits give low values 1.02 | locus YPL078C, strain atp4, hits give low values 0.996 | locus YPL106C, strain sse1, hits give low values 1 | locus YPL240C, strain hsp82, hits give low values 1 | locus YPL256C, strain CLN2, hits give low values 1.01
